# Experimental data: PubChem BioAssay (EPA / NIEHS)
# Active and inactive are the calls of the source. Rule for the calls: active = hit-call score of the fitted dose curve at least 0.9, where 1 is the maximum; inactive = score below 0.9.
# Read-out: Monokine induced gamma interferon (MIG), CXCL9 (gene 4283)
# Experiment: BSK_hDFCGF_MIG: BioMAP Diversity Plus: hDFCGF Assay for Monokine induced gamma interferon (MIG) Biomarker Activity (AID 2283063)
# Conditions: primary human foreskin fibroblasts; actives raise or lower the signal
# In short: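 Endpoint derived by bidirectional fitting relative to DMSO; MIG quantified via ELISA in primary human foreskin fibroblasts harvested 24 h after dosing.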
SMILES,outcome,AC50
Cc1c(-c2cccnc2)c2ccccc2n1CCCCC(=O)O,inactive,
CC[C@H]1CC[C@H](NCc2cc3c(cc2OC)[C@H]2C[C@H]2C(=O)N3C)[C@H](c2ccccc2)N1,inactive,
CCOCCOCCOCCO,inactive,
Cn1c(=O)cc(Oc2ccc(F)cc2F)c2cnc(NCC(C)(C)O)nc21,inactive,
CC[C@H](C)C(=O)O[C@H]1C[C@@H](C)C=C2C=C[C@H](C)[C@H](CC[C@@H]3C[C@@H](O)CC(=O)O3)[C@H]21,,36.3 µM (active)
CCN(C(=O)c1cc(C)cc(OC[C@H](C)Nc2ccncc2)c1)C(C)C,inactive,
Cc1ccc(S(=O)(=O)O)cc1C,inactive,
C[C@](N)(Cc1ccc(O)c(O)c1)C(=O)O,,20 µM (active)
CC(C)CCCCCCOC(=O)c1ccc(C(=O)OCCCCCCC(C)C)c(C(=O)OCCCCCCC(C)C)c1,inactive,
O=C(O)CCN(C1(C(=O)NO)CCCC1)S(=O)(=O)c1ccc(Oc2ccc(F)cc2)cc1,inactive,
CC(C)CCCCCCCOC(=O)CCCCC(=O)OCCCCCCCC(C)C,inactive,
CNCc1ccc(NC(=O)c2c[nH]c3c2C(=O)CCC3)cc1,inactive,
Cc1ccc(N)cc1O,inactive,
Cc1[nH]cnc1C[C@H]1CCc2c(C)c3ccccc3n2C1=O,inactive,
CCCCC(CC)COC(=O)c1ccc(C(=O)OCC(CC)CCCC)cc1 (centres undefined),inactive,
CC(C)CC(C)(O)C#CC(C)(O)CC(C)C (centres undefined),inactive,
O=C(O)CC(O)C(=O)O (centres undefined),inactive,
COc1cccc(-c2ccc(/C=C\CN3CCCCCC3)cc2Cl)c1,,34.5 µM (active)
CN(C)c1ccc(N=NS(=O)(=O)O)cc1,inactive,
COC(=O)CC(=O)OC,inactive,
CCOC(=O)CC(CC(=O)OCC)(OC(C)=O)C(=O)OCC,inactive,
CC(C)=CCCC(C)=CC=O,inactive,
O=C(OC[C@H]1O[C@@H](OC(=O)c2cc(O)c(O)c(OC(=O)c3cc(O)c(O)c(O)c3)c2)[C@H](OC(=O)c2cc(O)c(O)c(OC(=O)c3cc(O)c(O)c(O)c3)c2)[C@@H](OC(=O)c2cc(O)c(O)c(OC(=O)c3cc(O)c(O)c(O)c3)c2)[C@@H]1OC(=O)c1cc(O)c(O)c(OC(=O)c2cc(O)c(O)c(O)c2)c1)c1cc(O)c(O)c(OC(=O)c2cc(O)c(O)c(O)c2)c1,,2.12 µM (active)
CC(C)=CCCC(C)CCO (centres undefined),inactive,
CCCCCCCCO,inactive,
CC(C)=CCC/C(C)=C\CO,inactive,
Clc1nc(Cl)c(Cl)c(Cl)c1Cl,inactive,
CC(O)CN(CCN(CC(C)O)CC(C)O)CC(C)O (centres undefined),inactive,
CCc1cc(SCc2sc(-c3ccc(C(F)(F)F)cc3)nc2CN2CCN(c3ccc(OC)cc3)CC2)ccc1OCC(=O)O,,3.38 µM (active)
